Screens deposited in PubChem BioAssay by several laboratories.
Rows were chosen to be rich in hits. Some 1.3% of all compounds tested hit in one or more screens of this group.
NCOA3 inh: inhibits human SRC3 coactivator | inhibition, % at 3.6 µM | HEK293 GAL4-SRC3 luciferase reporter, luminescence | 360,000 tested, 0.17% active | Q9Y6Q9;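 active = inhibition above a per-campaign cutoff, the mean of all compounds plus 3 SD, cut at about 60% in these data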;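 also: higher means less SRC3-driven luciferase light from the GAL4 reporter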
Gli-Sufu block: blocks Gli-Sufu signaling in a luciferase reporter; Sufu-KO-LIGHT fibroblasts, Gli luciferase reporter luminescence; inhibition, % at 5 µM; 340,000 tested, 0.74% active; AID 588413;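 active = inhibition above about 55%, limit read from the data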
COUP-TFII inh: inhibitors of human COUP-TFII (NR2F2) | P24468 | HEK293T NGFI-A luciferase reporter, luminescence | inhibition, % at 8.6 µM | 370,000 tested, 0.7% active;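 active = inhibition above a per-plate cutoff, mean inhibition of test wells between control levels plus 3 SD, cut at about 38% in these data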;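 also: cells cotransfected with COUP-TFII expression vector driving the NGFI-A reporter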
Target sequence (P24468 whole entry, looked up): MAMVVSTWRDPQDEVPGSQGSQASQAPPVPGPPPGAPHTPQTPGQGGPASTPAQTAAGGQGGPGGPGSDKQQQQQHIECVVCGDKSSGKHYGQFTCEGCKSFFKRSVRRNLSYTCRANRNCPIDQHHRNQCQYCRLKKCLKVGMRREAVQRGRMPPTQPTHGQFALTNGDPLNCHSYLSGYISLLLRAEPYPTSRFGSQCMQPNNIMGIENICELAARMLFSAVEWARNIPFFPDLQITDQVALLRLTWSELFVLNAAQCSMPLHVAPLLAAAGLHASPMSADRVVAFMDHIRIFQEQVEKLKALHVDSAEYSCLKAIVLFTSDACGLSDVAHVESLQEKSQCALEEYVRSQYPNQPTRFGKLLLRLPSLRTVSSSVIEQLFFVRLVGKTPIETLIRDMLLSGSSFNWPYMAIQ
NCOA2 inhibitor: inhibits human steroid receptor coactivator 2; inhibition, % at 9 µM; 370,000 tested, 0.17% active; HEK293 GAL4-SRC2 luciferase reporter, luminescence; AID 651957; Q15596;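 active = inhibition above the mean inhibition of all tested compounds plus 3 SD, set per campaign, cut at about 52% in these data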
NCOA1 inh: inhibitors of human steroid receptor coactivator 1 (SRC1) | Q15788 | HEK293 GAL4-SRC1 luciferase reporter, luminescence | inhibition, % at 3.6 µM | 360,000 tested, 0.12% active;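 active = inhibition above the campaign mean plus 3 SD, with each screening campaign given its own cutoff, cut at about 60% in these data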
NR5A2 inv ag: inverse agonists of human LRH-1 (NR5A2). O00482. HEK293T StAR-luciferase reporter, LRH-1 transfected, 24 h. inhibition, % at 3.6 µM. 360,000 tested, 0.13% active. AID 602396;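 active = inhibition above the mean inhibition of all tested compounds plus 3 SD, cut at about 73% in these data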
Gli-Sufu confirm: confirmation of Gli-SUFU pathway antagonists | shares compounds with Gli-Sufu block | Sufu-KO-LIGHT cells, Gli luciferase reporter, luminescence | inhibition, % at 5 µM | 2,500 tested, 40% active | AID 602428;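 active = mean inhibition at 5 µM reaching about 45%, limit read from the data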
SufuKO cytotox: counter-screen for Gli-SUFU antagonists: cytotoxicity. Sufu-KO-LIGHT cells cytotoxicity, ATP luminescence. shares compounds with Gli-Sufu block. cytotoxicity, % at 5 µM. AID 651994. 2,500 tested, 32% active;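 active = mean cytotoxicity at 5 µM above about 25%, limit read from the data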;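 also: cells exposed to compound overnight for roughly 16 to 18 hours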
Wnt3a counter: Wnt3a reporter inhibition counter-screen | shares compounds with Gli-Sufu block | Wnt-LIGHT cells, Wnt3a-driven luciferase reporter, luminescence | inhibition, % at 6.25 µM | 2,500 tested, 20% active | AID 651995;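 active = mean inhibition above about 25%, limit read from the data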
Large screens that a line does not name were inactive (follow-up assays come after a bar, where shown).

CCCCn1cnc2c(=O)[nH]ccc21	none (no result: NCOA3 inh, Gli-Sufu block, NCOA1 inh, NR5A2 inv ag)
CCOC(=O)C1=NN(C(=O)Nc2cccc(C(F)(F)F)c2)C2C(=O)N(c3cccc(C(F)(F)F)c3)C(=O)C12 (stereo not drawn)	Gli-Sufu block 70 | Gli-Sufu confirm inactive | SufuKO cytotox inactive | Wnt3a counter inactive
CC(C)N(Cc1ccccc1)S(=O)(=O)c1ccc(F)cc1	Gli-Sufu block 59 | Gli-Sufu confirm 49 | SufuKO cytotox 34 | Wnt3a counter 33
CN(CC(=O)Nc1cccc(S(=O)(=O)N2CCCC2)c1)CC(=O)Nc1ccc(F)c(F)c1F	none
O=C(CCS(=O)(=O)c1ccccc1)Nc1ccccc1N1CCOCC1	Gli-Sufu block 66 | Gli-Sufu confirm inactive | SufuKO cytotox inactive | Wnt3a counter inactive
Cc1ccc2nc(SCC(=O)NCc3ccccc3)nc(=O)n2c1	Gli-Sufu block 97 | Gli-Sufu confirm inactive | SufuKO cytotox 33 | Wnt3a counter inactive
O=C1c2ccccc2NC(c2cccc(F)c2)N1Cc1ccco1 (stereo not drawn)	Gli-Sufu block 65 | Gli-Sufu confirm inactive | SufuKO cytotox inactive | Wnt3a counter inactive
N#CCC1(O)C(=O)N(Cc2ccccc2)c2ccccc21 (stereo not drawn)	none (no result: NCOA3 inh, Gli-Sufu block, NCOA1 inh)
Cc1ccsc1CNc1ncnc2ccc(-c3c(C)noc3C)cc12	none | Gli-Sufu confirm 62 | SufuKO cytotox 25 | Wnt3a counter inactive
C#CCN1C(=O)[C@]2(OCCC=C[C@H]2C)c2ccccc21	none (no result: NCOA3 inh, Gli-Sufu block, NCOA1 inh, NR5A2 inv ag)
COc1ccc(S(=O)(=O)NCC2CCCN(Cc3ccc(OC)cc3F)C2)cc1 (stereo not drawn)	Gli-Sufu block 60 | Gli-Sufu confirm inactive | SufuKO cytotox inactive | Wnt3a counter inactive
CN1CCCN(Cc2ccccc2C(F)(F)F)CC1	Gli-Sufu block 93.6 | Gli-Sufu confirm inactive | SufuKO cytotox inactive | Wnt3a counter inactive
CCS(=O)(=O)c1nc(S(=O)(=O)c2ccc(C)cc2)c(N2CCOCC2)s1	none | Gli-Sufu confirm inactive | SufuKO cytotox inactive | Wnt3a counter inactive
COc1ccc(/C=N/NC(=O)c2cc(-c3ccccc3)nc3ccccc23)cc1O	none
CCOC(=O)c1c(C)[nH]c(C(=O)N/N=C/c2ccc(Br)cc2)c1C	none | Gli-Sufu confirm 50 | SufuKO cytotox 61 | Wnt3a counter inactive
O=S(=O)(Nc1ccccc1)c1ccc(-c2cnc(C3CC3)o2)cc1	none
Cn1cnc(S(=O)(=O)Nc2ccc(OC(F)F)cc2)c1	none
COCCn1c(SCC(=O)/C=C2\N(C)c3ccccc3C2(C)C)nnc1-c1ccncc1	Gli-Sufu block 59 | Gli-Sufu confirm inactive | SufuKO cytotox inactive | Wnt3a counter inactive
N#Cc1cccc(NC(=O)CNc2cccc(S(=O)(=O)N3CCCC3)c2)c1	Gli-Sufu block 66 | Gli-Sufu confirm inactive | SufuKO cytotox inactive | Wnt3a counter inactive
CCN(CC)C1=CC(=[N+]2CCCC2)CC(C)(C)C1	Gli-Sufu block 79.4 | Gli-Sufu confirm 81.7 | SufuKO cytotox 31.6 | Wnt3a counter 47.8
O=C(COc1ccc([N+](=O)[O-])cc1)NNC(=O)Nc1ccc([N+](=O)[O-])cc1	Gli-Sufu block 98 | Gli-Sufu confirm inactive | SufuKO cytotox inactive | Wnt3a counter inactive
Cc1csc(N2CCCC2c2nc3cc(C(F)(F)F)ccc3n2CCOCCO)n1 (stereo not drawn)	Gli-Sufu block 85 | Gli-Sufu confirm inactive | SufuKO cytotox inactive | Wnt3a counter inactive
CCN1CC2=C(OC(N)=C(C#N)C2c2cccs2)/C(=C\c2cccs2)C1 (stereo not drawn)	Gli-Sufu block 77 | Gli-Sufu confirm inactive | SufuKO cytotox inactive | Wnt3a counter inactive
O=C(Cc1ccccc1)Nc1scc(-c2ccccc2)c1C(=O)N1CCOCC1	none (no result: COUP-TFII inh, NCOA2 inhibitor)
CC(C)(C)C1CCC(OC(=O)C[N+]2(C)CCCCC2)CC1 (stereo not drawn)	none | Gli-Sufu confirm inactive | SufuKO cytotox inactive | Wnt3a counter inactive
CC(NC(=O)COC(=O)c1ccccc1O)c1ccccc1 (stereo not drawn)	none (no result: Gli-Sufu block)
COc1ccc(CC(=O)NCc2nn(-c3ccccc3)nc2C)cc1OC	none
COc1cc(OC)cc(C(=O)OCC(=O)c2ccc(S(=O)(=O)N3CCCCC3)cc2)c1	Gli-Sufu block 96 | Gli-Sufu confirm inactive | SufuKO cytotox inactive | Wnt3a counter inactive
Cc1ccc(S(=O)(=O)NCCC(=O)N2CCCCCCC2)cc1	Gli-Sufu block 96 | Gli-Sufu confirm inactive | SufuKO cytotox inactive | Wnt3a counter inactive
Cc1ccc2oc(=O)c3cc(C(=O)NCCCN4CCC(C)CC4)sc3c2c1	none (no result: NCOA3 inh, Gli-Sufu block, NCOA1 inh, NR5A2 inv ag)
CCOC(=O)Nc1ccc2c(c1)N(C(=O)CN1CCN(C)CC1)c1ccccc1CC2	none | Gli-Sufu confirm inactive | SufuKO cytotox inactive | Wnt3a counter inactive
Cc1nn(-c2ccccc2)c(C)c1/C=N/NC(=O)c1cc(-c2ccc(Br)s2)[nH]n1	none
O=C(Nc1nnc(-c2ccco2)o1)c1ccc2ccccc2c1	Gli-Sufu block 97 | Gli-Sufu confirm inactive | SufuKO cytotox inactive | Wnt3a counter inactive
C[C@@H]1CN([C@@H](C)CO)C(=O)CCCn2cc(nn2)CO[C@H]1CN(C)C(=O)Nc1ccc(C(C)(C)C)cc1	none (no result: NCOA3 inh, Gli-Sufu block, NCOA1 inh, NR5A2 inv ag)
CCOC(=O)[C@@H]1CSCCS(=O)(=O)N1C(=O)[C@H](C)NC(=O)OC(C)(C)C	none (no result: NCOA3 inh, Gli-Sufu block, NCOA1 inh, NR5A2 inv ag)
Cc1nnc(SCC(=O)N2CCCC2)n1-c1ccc(F)cc1	none
CCOc1ccc(NC(=O)Cn2cc(C(C)=O)c3ccccc32)cc1	none
COc1cc(OC)c(/C=N/NC(=O)COc2cccc3cccnc23)c(OC)c1	Gli-Sufu block 56 | Gli-Sufu confirm inactive | SufuKO cytotox inactive | Wnt3a counter inactive
Cc1ccc(NC(=O)N2CCc3ccccc32)cc1	none
Cc1ccc(C)c(OCC(O)CN2CCC(CN3C(=O)c4cccc5cccc(c45)C3=O)CC2)c1 (stereo not drawn)	none | Gli-Sufu confirm inactive | SufuKO cytotox inactive | Wnt3a counter 28
O=C1CSc2ccc(C(=O)NCCc3ccc(Cl)cc3Cl)cc2N1	none
Cc1ccc(OCc2cc(C(=O)NC3CCCCC3)no2)cn1	Gli-Sufu block 57 | Gli-Sufu confirm inactive | SufuKO cytotox inactive | Wnt3a counter inactive
CCN1C(=O)CC(c2ccccc2)N(C2CCCC2)c2nc(Nc3ccc(C(=O)NC4CCN(C)CC4)cc3OC)ncc21 (stereo not drawn)	none (no result: COUP-TFII inh, NCOA2 inhibitor)
